Assay results from PubChem BioAssay (NCI).
About 83,000 compounds went through this panel and 20% of them were active in at least one assay; those are over-represented in the sample as a whole.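 Method: cells in 96-well plates; compound added at one concentration; 48 h incubation; percent growth measured; values under 10 scored active.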 The source made the active and inactive calls.

What follows are molecules tested on MDA-MB-468 breast (assay: NCI-60 one-dose screen, 48 h (100 = growth as untreated, 0 = no growth, -100 = all killed)). Settings: 10 µM unless noted.

Row | Compound | growth
1 | O=C1Nc2ccccc2/C1=C/C(=N/c1nnc(-c2ccccc2)s1)c1ccccc1 | 56% (inactive)
2 | COc1ccc2c(c1)c(-c1nc(-c3c[nH]c4ncccc34)cs1)cn2CCCN1CCCCC1 | 57.9% (inactive)
3 | COc1c(C(=O)/C=C/c2ccc(C)o2)c(O)cc2occc12 | 30.7% (inactive)
4 | CCCC(CCC)NCC(O)c1cc(-c2ccc(C(F)(F)F)cc2)nc(C(F)(F)F)c1 (stereo not given) | -91.6% (active)
5 | CC[C@H]1[C@@H]2C=C[C@@H]3[C@H]4C/C=C\C(=O)NCCC[C@@H]5NC(=O)/C(=C(O)/C=C/[C@@H]4C[C@@H]3[C@H]2C[C@H]1C)C5=O | 76.8% (inactive)
6 | O=C(O)c1ccc(-n2cc(CNc3cccc(Cl)c3)c(-c3ccc(F)cc3)n2)cc1 | 109% (inactive)
7 | Clc1ccccc1CNc1c2ccccc2nc2ccccc12 | -27.9% (active)
8 | C=CCc1cc(C)ccc1NC(C(=O)NCC(=O)OC)c1ccccc1 (stereo not given) | 111% (inactive)
9 | CCOc1cc2c(cc1OCC)C(c1cc(C)c(O)c(C)c1)NCC2 (stereo not given) | 102% (inactive)
10 | CC1=CC(=O)CC(C)(C)[C@@]1(O)/C=C/C(C)=C\C(=O)O | -45.1% (active)
11 | Cc1ccc2c(ccc3c[n+]4c5ccccc5ccc4n32)c1 | -56.3% (active)
12 | Nc1cc(Br)c(-c2nnc(CCC(=O)c3nc4ccccc4[nH]3)o2)c(Br)c1 | 16.9% (inactive)
13 | CCCCCCC(C)CC1=C(O)c2ccccc2C(=O)C1=O (stereo not given) | 1.43% (active)
14 | c1ccc(-c2cn3c(ccc4ccccc43)n2)cc1 | 30.6% (inactive)
15 | NC1=CC(=O)c2cccnc2C1=O | -50.8% (active)
16 | CC1CCN(C(=O)CCCl)c2ccccc21 (stereo not given) | 108% (inactive)
17 | CCN(c1ccc(C(=O)N2CCN(c3ccccc3)CC2)cc1)S(C)(=O)=O | 92.5% (inactive)
18 | C/C(=N\NC(=O)Nc1ccccc1)c1nnn(-c2ccc([N+](=O)[O-])cc2)c1C | 104% (inactive)
19 | CC(=O)OC[C@H]1OC(Sc2sc(C(=O)c3ccc(C)cc3)c(N)c2-c2nc3ccccc3s2)[C@H](OC(C)=O)[C@@H](OC(C)=O)[C@@H]1OC(C)=O (stereo not given in full) | 75.4% (inactive)
20 | N#C/C(=C\c1ccc(Cl)cc1Cl)C(=O)Nc1ncc(Cc2ccc(Cl)c(Cl)c2)s1 | 88.6% (inactive)

Row | Compound | growth
21 | CC(C)(O)C1CCCN1C(=O)c1ccccc1I (stereo not given) | 73% (inactive)
22 | Oc1c(CN2CCCC2)cc(COCc2ccccc2)c2cccnc12 | -15.4% (active)
23 | NC(N)=NC(N)=Nc1ccccc1-c1ccccc1 | 109% (inactive)
24 | Cc1nc2cccc(NCc3ccc(C(=O)NO)cc3)c2c(=O)n1-c1ccccc1 | -15.3% (active)
25 | CCOC(=O)C1=C(C)n2nc(CC#N)c(C#N)c2NC1c1ccc(Cl)cc1 (stereo not given) | 117% (inactive)
26 | CC1Cc2c(ncn3c(-c4ccc(F)cc4)nnc23)N(C)c2ccccc21 (stereo not given) | 66% (inactive)
27 | O=C(/C=C/c1ccc(C(F)(F)F)cc1)c1ccc(Nc2nc(NCCO)nc(NCCO)n2)cc1 | 19.9% (inactive)
28 | COc1ccc(CNc2c3ccccc3nc3ccccc23)cc1OC | -22.7% (active)
29 | CC(=O)OC(C)c1cccc(C#N)c1 (stereo not given) | 105% (inactive)
30 | CC(C)(C)n1cc(-c2ccnc(NCCCNS(=O)(=O)c3ccc(C(F)(F)F)cc3)c2)c(-c2cccc(O)c2)n1 | 11.8% (inactive)
31 | CCCC(=O)NC(c1cccc(N(C)C)c1)c1cc(C)c2cccnc2c1O (stereo not given) | 24.8% (inactive)
32 | COc1ccc(NC(=O)COCCOCCNC[C@@H]2C(=O)O[C@H]3[C@H]2CC/C(COC(=O)OC/C2=C/CC[C@@]4(C)O[C@H]4[C@H]4OC(=O)[C@@H](CN(C)C)[C@@H]4CC2)=C\CC[C@@]2(C)O[C@@H]32)c(O)c1C(N)=O | -19.5% (active)
33 | CC(=O)N1c2ccccc2NC2=C(C(=O)N(C)C2(C)C)C1C (stereo not given) | 19.2% (inactive)
34 | CNc1ccccc1C(N)=O | 105% (inactive)
35 | Cc1ccc(-c2nc(-c3cn(C)c4ncccc34)cs2)cc1 | -50.2% [100 µM] (active)
36 | O=C(Nc1ccc(C2=NCCCN2)cc1)c1ccc(C(=O)Nc2ccc(C3=NCCCN3)cc2)nc1 | 102% (inactive)
37 | CCS(=O)(=O)N1CCN(c2ccc(Nc3ncc(C(N)=O)c(NC4CC4)n3)cc2)CC1 | 42.2% (inactive)
38 | CCNCC(=O)Nc1ccc(C(=O)OCC)cc1 | 111% (inactive)
39 | CCC[CH2][Sn]1([CH2]CCC)[O]C2C(CO)OC(n3ccc(N)nc3=O)C2[O]1 (stereo not given) | -82.9% (active)
40 | COc1ccc([C@H]2[C@H](O)C(=O)N2c2cc(OC)c(OC)c(OC)c2)cc1 | 8.33% (active)
